An excerpt weighted towards active compounds, which were near 3% of everything screened.
esBAF inh = SWI/SNF esBAF complex inhibition; hit rate 2% among 350,000; reporter increase, % at 12.5 µM; mouse ES cells, Bmi1-luciferase knock-in reporter, 24 h; 100% = twice the neutral-well signal; in the data active means activation above about 40%; inconclusive means no clear call, values can overlap the other calls;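 further: a rise in the Bmi1 reporter signal indicates esBAF inhibition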
C2C12 statin = suppression of simvastatin myotoxicity | C2C12 myotubes + simvastatin, ATP luminescence, 48 h; scaled: DMSO 0, geranylgeraniol control 100 | rescue of ATP level, % at 7.49 µM | hit rate 0.78% among 330,000 | AID 602340;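 active means mean ATP rescue above about 67%, or every replicate alone reaching that limit, limit read from the data, passing the limit was not always enough; inconclusive means no clear call, values can overlap the other calls; inactive means mean under the limit and some replicate under it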;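 further: myotubes were challenged with 10 µM simvastatin during compound exposure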
Wnt bcat act = activates Wnt/beta-catenin signaling in a reporter cell assay; activator, plate reader; activation, % at 9.35 µM; hit rate 1.2% among 300,000; AID 743398; in the data active means activation above about 30%, passing the limit was not always enough; inconclusive means no clear call, values can overlap the other calls
MITF TRPM1 HTS = increases MITF-driven TRPM1 promoter luciferase signal | SK-MEL-5 TRPM1-promoter luciferase, 24 h; % of positive control, neutral wells = 0 | activation, % at 12.5 µM | hit rate 0.75% among 300,000 | AID 588334;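 active means mean activation of at least 80% with every replicate also reaching 80%; inconclusive means mean reaches 80% but some replicate falls short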
A number is an active result; i = inactive; ? = inconclusive; nt = no result given.

SMILES	esBAF inh	C2C12 statin	Wnt bcat act	MITF TRPM1 HTS
COCC(=O)N1[C@H](C(=O)Nc2ccccc2)[C@@H](CO)[C@@H]2Cn3c(ccc(-c4cccnc4)c3=O)[C@@H]21	i	i	nt	nt
O=C(c1cc(=O)[nH]c2ccccc12)N1CCN(c2ccc([N+](=O)[O-])cc2)CC1	i	i	39	i
COc1ccc(NC(=O)Nc2ccc3c(c2)C(=O)N([C@H](C)CO)C[C@@H](C)[C@@H](CN(C)Cc2ccc4c(c2)OCO4)OCCCC[C@@H](C)O3)cc1	i	nt	nt	nt
O=C1CCn2nc(-c3ccc(Cl)cc3)cc2N1	48.2	i	i	i
COc1ccc(N(C)C(=O)c2cc3c(s2)-c2c(C)cccc2OC3)c(OC)c1	i	i	i	i
COc1cccc(OC)c1C(=O)Nc1cccc(-c2ccc(N3CCOCC3)nn2)c1	i	i	i	83
O=C(CCN1CCCCC1)NCC[C@H]1CC[C@H](NC(=O)C2CCOCC2)[C@@H](CO)O1	i	i	nt	nt
COC(=O)[C@H](CC(C)C)NS(=O)(=O)N[C@@H](CC(C)C)C(=O)OC	i	i	i	i
O=C(O)c1ccc(-c2nc3ccccc3[nH]2)cc1	nt	nt	i	i
COc1ccc(C2C(C(=O)OCC(=O)NC(C)(C)C)CCC(=O)N2c2ccc(C)cc2)cc1OC (stereo unspecified)	i	i	nt	i
Cc1noc(C)c1NC(=O)N(C)C[C@H]1Oc2ccc(NS(=O)(=O)c3cn(C)cn3)cc2CC(=O)N([C@H](C)CO)C[C@H]1C	i	i	nt	nt
CSc1nsc(SCC(=O)Nc2ccccc2)n1	i	i	i	i
O=C(NNC(=S)Nc1ccccc1Cl)c1ccccc1	71	i	i	93
Clc1ccc(Sc2ccc(/C=N/n3cnnc3)o2)cc1	i	i	nt	i
O=C(Nc1ncccc1O)c1ccc(Cl)c(S(=O)(=O)N2CCCCCC2)c1	nt	nt	i	i
COc1ccc(NC(=S)NC(=O)c2ccccc2)cn1	nt	nt	i	i
O=C(Nc1nccs1)c1cc2c(s1)-c1ccccc1OC2	103.2	i	?	i
CC(=O)N1[C@H](CO)[C@H](c2ccc(C3=CCCC3)cc2)[C@H]1CNC(=O)CN(C)C	i	i	nt	nt
Cc1cc(C(=O)Nc2cccc(-c3ccc(N4CCOCC4)nn3)c2)ccc1[N+](=O)[O-]	nt	nt	i	i
COc1ccc(C2(NC(C)=O)CCN(C(=O)c3cccs3)CC2)cc1	i	99	nt	i
Cc1nn(-c2ccccc2)c(Cl)c1/C=N/NC(=O)c1ccn[nH]1	i	i	i	i
COc1ccc(C(=O)C(=NNc2ccccc2)c2ccc(OC)cc2)cc1	i	i	i	i
CO[C@@H]1CN(C)C(=O)c2ccc(NC(=O)Nc3ccc4c(c3)OCO4)cc2OC[C@@H](C)N(C(C)=O)C[C@H]1C	i	i	nt	nt
CCOCc1cc(C)[nH]c(=O)c1C#N	i	99.4	i	i
Cc1cc(NC(C)c2ccccc2)n2ncc(-c3ccccc3)c2n1 (stereo unspecified)	59	i	i	122
SMILES	esBAF inh	C2C12 statin	Wnt bcat act	MITF TRPM1 HTS
c1ccn(-c2ccc(-c3ccn[nH]3)cc2)c1	nt	nt	i	93
Cc1cc(NC(=O)c2ccccc2)sc1C	i	i	54	i
COCCNc1oc(-c2ccc(C)cc2)nc1C#N	65	i	nt	i
CCOc1cc(-c2ccccc2)nc(N)n1	46.6	i	nt	i
CCCNC(=O)Nc1ccc2c(c1)C(=O)N(C)C[C@H](OC)[C@@H](C)CN(Cc1ccc(-c3ccccn3)cc1)[C@H](C)CO2	42.0	i	nt	nt
COc1ccc(C(=O)Nc2cccc(-c3ccc(N4CCOCC4)nn3)c2)cc1	45	i	i	90
C[C@H]1CN([C@@H](C)CO)C(=O)c2cccc(NC(=O)Nc3ccccc3)c2O[C@@H]1CN(C)Cc1ccncc1	i	i	nt	nt
CC(=O)N(C)C[C@H]1Oc2ncc(-c3ccccc3C)cc2C(=O)N([C@@H](C)CO)C[C@@H]1C	i	i	nt	nt
Cc1cccc(-c2ccc3c(c2)C2CC3CCN2C(=O)OCc2ccccc2)c1 (stereo unspecified)	i	i	i	i
Cc1nn2cc(-c3cccc(Cl)c3)cnc2c1Br	nt	nt	i	i
C[C@H](CO)N1C[C@H](C)[C@H](CN(C)S(C)(=O)=O)Oc2ccc(NC(=O)Cc3cn(C)c4ccccc34)cc2C1=O	i	i	nt	nt
C=CCn1c(COc2ccccc2)nc2ccccc21	50	i	i	i
N#Cc1ccccc1OCC(=O)Nc1ccc2c(c1)OCCCO2	74	i	i	nt
COc1ccc(NC(=O)Cn2ccc(C(F)(F)F)n2)cc1S(=O)(=O)N1CCOCC1	nt	100.8	i	i
COc1ccc(S(=O)(=O)N(C)C[C@H]2OCCCC[C@@H](C)Oc3ccc(NC(=O)NC(C)C)cc3C(=O)N([C@@H](C)CO)C[C@@H]2C)cc1	i	nt	nt	nt
COCc1nnc(NC(=O)c2sc3ccccc3c2Cl)s1	51	i	?	nt
CCC(=O)Nc1ccc2c(c1)C(=O)N(C)[C@@H]1CC[C@@H](CC(=O)O)O[C@@H]1CO2	i	i	nt	nt
C[C@@H]1CN([C@H](C)CO)C(=O)Cc2cc(NC(=O)c3ccncc3)ccc2O[C@H]1CN(C)Cc1ccc(Cl)c(Cl)c1	i	i	nt	nt
O=C(N/N=C/c1c[nH]c2ccccc12)c1ccc2c(c1)OCCO2	51	i	i	nt
Cc1cc2nn(-c3ccc(Cl)cc3)nc2cc1N	nt	nt	33.2	i
O=C(NC1Cc2ccccc2C1)[C@@H]1[C@@H](CO)[C@@H]2Cn3c(ccc(-c4ccccc4F)c3=O)[C@H]1N2	i	i	nt	nt
O=C(Nc1ccc(Cl)cn1)c1ccc2nccnc2c1	nt	nt	37.0	125.7
O=C(Nc1ccccc1Cl)c1cc(C2CCCN(C(=O)OCCF)C2)on1 (stereo unspecified)	?	i	i	nt
O=C(COc1ccccc1Br)Nc1ccc2c(c1)OCCCO2	51	i	i	108
Clc1ccc(CSc2ncn(-c3ccccc3)n2)cc1	58	i	nt	i
SMILES	esBAF inh	C2C12 statin	Wnt bcat act	MITF TRPM1 HTS
COc1ccc(NC(=S)Nc2ncccc2C)c(OC)c1	48	i	i	i
Cc1ccc(-c2nc(NCc3ccco3)n(C(=O)c3ccco3)n2)cc1	60	i	i	i
CO[C@H]1CN(C)C(=O)c2cc(NC(=O)NC(C)C)ccc2OC[C@@H](C)N(Cc2ccc(-c3ccccn3)cc2)C[C@@H]1C	72.1	i	nt	nt
Cc1ccnc(SCC(=O)N2CCc3ccccc32)n1	56	i	i	86
CC(=O)c1ccc2noc(-c3ccc(C)cc3)c2c1	nt	nt	i	i
COc1ccc(C2C(C(=O)OCC(=O)Nc3ccc(C)cc3)CCC(=O)N2c2ccc(OC)cc2)cc1 (stereo unspecified)	i	95	i	nt
O=C(CN(CCc1ccccc1)S(=O)(=O)c1ccc(Cl)cc1)N/N=C/c1ccc2c(c1)OCO2	nt	nt	34	i
CC=Cc1ccc2n(c1=O)C[C@@H]1[C@@H](CO)[C@H](C(=O)NCC3CC3)[C@H]2N1CCC (mixture of isomers)	i	i	nt	nt
Cc1[nH]c2ccccc2c1/C=C/c1nc2ccccc2c(=O)[nH]1	46	i	i	93
Cc1cc(C(=O)Cn2nc(C(=O)O)c3ccccc3c2=O)c(C)n1CCc1ccc(F)cc1	i	i	i	i
O=C(Nc1ccc2nc(-c3cccs3)[nH]c2c1)c1ccco1	83	i	nt	103
O=C(CNC(=O)c1cccs1)Nc1ccc2c(c1)OCCO2	i	i	31	i
c1ccc(-c2nn[nH]n2)cc1	nt	nt	i	i

Screens as filed in PubChem.
